# Source: PubChem BioAssay AID743466 (Vanderbilt Specialized Chemistry Center, 2014)
# Target: Metabotropic glutamate receptor 4 (Homo sapiens) (UniProt Q14833)
# Assay: agonist response potentiation at mGlu4 receptor – cell-based, GIRK thallium flux, mechanism study for group III mGlu PAM project, late-stage follow-up (AID 743466)
# Conditions: mGlu4/GIRK cells, glutamate CRC fold shift, at 10 µM, stronger effect = higher value
# Sequence of Metabotropic glutamate receptor 4 (Homo sapiens) (Q14833 whole entry, looked up): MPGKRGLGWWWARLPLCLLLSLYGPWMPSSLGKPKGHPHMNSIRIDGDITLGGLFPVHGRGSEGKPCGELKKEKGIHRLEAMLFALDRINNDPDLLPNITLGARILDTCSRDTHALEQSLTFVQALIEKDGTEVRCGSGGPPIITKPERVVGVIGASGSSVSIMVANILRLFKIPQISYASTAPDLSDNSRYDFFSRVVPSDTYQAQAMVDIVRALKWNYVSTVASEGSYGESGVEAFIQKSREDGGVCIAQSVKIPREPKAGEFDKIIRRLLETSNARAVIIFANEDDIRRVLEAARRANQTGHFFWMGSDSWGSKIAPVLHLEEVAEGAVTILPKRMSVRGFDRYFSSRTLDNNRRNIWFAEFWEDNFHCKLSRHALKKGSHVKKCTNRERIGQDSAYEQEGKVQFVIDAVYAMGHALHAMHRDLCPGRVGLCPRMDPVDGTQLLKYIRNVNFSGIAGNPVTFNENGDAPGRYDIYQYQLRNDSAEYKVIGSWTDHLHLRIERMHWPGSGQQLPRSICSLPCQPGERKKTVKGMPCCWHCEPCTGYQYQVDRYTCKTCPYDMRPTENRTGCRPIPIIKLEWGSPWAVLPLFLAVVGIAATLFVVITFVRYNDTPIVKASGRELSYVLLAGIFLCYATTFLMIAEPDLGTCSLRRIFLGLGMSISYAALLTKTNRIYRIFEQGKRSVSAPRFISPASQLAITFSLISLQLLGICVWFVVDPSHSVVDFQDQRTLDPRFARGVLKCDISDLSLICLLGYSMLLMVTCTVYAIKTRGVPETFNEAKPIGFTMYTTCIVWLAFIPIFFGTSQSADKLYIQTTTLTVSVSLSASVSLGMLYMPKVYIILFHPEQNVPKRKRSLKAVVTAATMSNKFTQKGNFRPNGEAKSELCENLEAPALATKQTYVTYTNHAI
smiles,measurement,value
COC(=O)c1ccc(-n2c(C)cc(C(=O)CSc3ccc(NC(C)=O)cc3)c2C)cc1,fold shift,1.84
